Reference: PubChem BioAssay (NCATS)
Inconclusive results are not listed. Calls of active or inactive are those of the source. Calls come from the whole dose curve; as a rule, active = well fitted inhibition curve with a large enough effect; inconclusive = small, poorly fitted or top-dose-only effect; inactive = flat fitted curve, though single readings scatter.

What follows are compounds tested against Calcium and integrin-binding protein 1 (Homo sapiens) (UniProt Q99828) (assay: Primary qHTS for Identification of Calcium Integrin Binding Protein 1 (CIB1) Competitor (AID 1508620;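 note: GST tagged CIB1 binding a fluorescein labelled alphaIIb integrin peptide tracer; top concentration of the series differs between compounds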)). Settings: CIB1-GST / FITC-alphaIIb peptide fluorescence polarization; series mostly up to 114 µM; activity change, negative = inhibition: at the top concentration.
How it was run: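 CIB1-GST (1 uM final) and compound incubated 15 min at room temperature before adding FITC-alphaIIb peptide tracer (100 nM final). Competition for binding read by fluorescence polarization (ex 480, em 540) after another 15 min at room temperature.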
% is set by controls: 0 for no effect and ±100 for the full control effect.

Calcium and integrin-binding protein 1 (Homo sapiens), sequence (Q99828 whole entry, looked up): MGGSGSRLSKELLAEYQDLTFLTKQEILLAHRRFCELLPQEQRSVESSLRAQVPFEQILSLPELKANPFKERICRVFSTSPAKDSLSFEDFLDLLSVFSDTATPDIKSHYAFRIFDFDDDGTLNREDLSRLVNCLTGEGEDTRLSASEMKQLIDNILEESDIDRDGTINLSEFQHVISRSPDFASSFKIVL

Structure (SMILES) | activity change, negative = inhibition
O=C1CCCC2=C1C(c1[nH]ncc1Cl)NC(=NCc1cccs1)N2 (stereo not given) | -2.05% (inactive)
N#Cc1cccc(-c2csc(N3CCC(C(N)=O)CC3)n2)c1 | 1.27% (inactive)
NC(=O)C1CCN(c2nc(-c3ccc4c(c3)OCCO4)cs2)CC1 | 1.22% (inactive)
CNc1nc(-c2cccc3ccccc23)ccc1C#N | 3.64% (inactive)
O=C1CCCC2=C1C(c1ccc(F)cc1)N=C(Nc1nc3ccccc3o1)N2 (stereo not given) | 0.0166% (inactive)
Cc1cccc(C)c1-n1c(SCC(=O)NCCCCCC(=O)O)nnc1-c1cccc([S+](=O)([O-])N2CCCC2)c1 | -2.74% (inactive)
Cc1cccc(-n2cnc3cc(C(=O)N4CCCC(c5ccccc5)C4)ccc32)c1 (stereo not given) | 3.59% (inactive)
Cc1cc2c(s1)c1cnn(Cc3ccc(C(=O)O)cc3)c(=O)c1n2C | -13.3% (inactive)
Cc1cc2c(s1)c1c(C)nn(Cc3ccccc3F)c(=O)c1n2C | 2.25% (inactive)
Cc1ccc(NS(=O)(=O)c2ccc(N3CCCC3=O)cc2)cc1C | 4.41% (inactive)
Cc1ccc(OCCn2c(CCNC(=O)c3ccccc3Br)nc3ccccc32)cc1 | 4.39% (inactive)
CC(=O)c1ccc(NC(=O)Nc2nnc(-c3ccncc3)s2)cc1 | 6.66% (inactive)
COc1cccc(CNc2ccc(S(=O)(=O)Nc3cccs3)cc2)c1O | -1.7% [at 30.2 µM] (inactive)
COc1ccc(OC)c(-c2nnc(NC(=O)Nc3ccc4ccccc4c3)s2)c1 | 2.95% (inactive)
Oc1ccc(CNc2ccc(C(F)(F)F)cc2Cl)c2cccnc12 | -2.74% (inactive)
COc1cc(F)c(S(=O)(=O)N2CCCN(S(=O)(=O)c3cccc(NC(C)=O)c3)CC2)c(F)c1 | -3.02% (inactive)
Fc1c(-c2ccc3ncnc(NCc4cccs4)c3c2)ccc2c1OCO2 | 4.89% (inactive)
COc1ccc(C2Nc3ccccc3C(=O)N2Cc2cccnc2)cc1COc1ccc(NC(C)=O)cc1 (stereo not given) | 1.98% (inactive)
NC(=O)C1CCN(c2ncc(-c3cccc(N4CCCC4)c3)s2)CC1 | -12.1% (inactive)
CCOc1ccc(CCNC(=O)c2cc3sccc3n2CCN2CCN(C)CC2)cc1OCC | -0.993% (inactive)

Structure (SMILES) | activity change, negative = inhibition
COc1ccc(OC)c(NC(=O)C(OC(=O)CNC(=O)c2ccccc2)c2ccccc2)c1 (stereo not given) | 2.26% (inactive)
O=C(O)c1cccc(-n2cccc2/C=C2/C(=O)N(Cc3ccc(F)cc3)C(=O)N2Cc2ccc(F)cc2)c1 | -17.3% (inactive)
COc1ccc(NC(=O)c2cccnc2)cc1S(=O)(=O)Nc1ccc(Br)cc1 | -0.452% (inactive)
Cc1cc2c(s1)c1c(n2C)C(=O)N(Cc2ccccc2F)C1 | -7.44% (inactive)
CCN(CCc1cn(C)cn1)c1ncnc2ccc(-c3ccc4c(c3)OCO4)cc12 | 4.75% (inactive)
O=C(Nc1ncc(Cc2ccc(C(F)(F)F)cc2)s1)c1ccc(-c2ccccc2)o1 | 2.56% (inactive)
O=C(Cn1ncccc1=O)NCCc1ccccc1 | 3.14% (inactive)
O=C(Nc1ccc(F)c(C(F)(F)F)c1)Nc1ccc(-c2ccncc2)s1 | -7.96% (inactive)
O=C(Nc1cncnc1)c1cccs1 | 4.6% (inactive)
S=C(Nc1cc(Cl)ccn1)N1CCN(c2ccc(Cl)cc2Cl)CC1 | 1.39% (inactive)
O=[S+]([O-])(c1c(F)cccc1F)N1CCN([S+](=O)([O-])c2cccc3nonc23)CC1 | -0.115% (inactive)
Cc1ccccc1C(=O)N1CCc2cc(-c3nc(NC(=O)c4ccc5c(c4)OCO5)sc3C)ccc21 | 0.109% (inactive)
Cc1ccnc(NC(=S)N2CCN(c3ccc(O)cc3)CC2)c1 | -25.3% (inactive)
NC(=O)C1CCN(c2nc(-c3ccccc3[N+](=O)[O-])cs2)CC1 | -7.41% (inactive)
CCNC(=O)c1ccc(-c2ccc3ncnc(NCCc4cnc[nH]4)c3c2)o1 | -12.5% (inactive)
COc1cc(CNc2ncnc3ccc(-c4c(C)noc4C)cc23)cc(OC)c1OC | 1.62% (inactive)
FC(F)(F)c1cccc(-c2nc(NCc3ccc(-c4cccnc4)cc3)c3ccccc3n2)c1 | 5.81% (inactive)
CN(Cc1cncn1C)c1ncnc2ccc(-c3ccc4c(c3)OCO4)cc12 | -10.1% (inactive)
Cc1ccsc1CN(C)c1ncnc2ccc(-c3ccoc3)cc12 | -16.5% (inactive)
O=S(=O)(Nc1cnc2ccccc2c1)c1ccc(NCc2ccc(Br)cc2O)cc1 | 5.68% (inactive)
